Here are results for 39 compounds from PubChem BioAssay.

Unmarked numbers belong to inactive results. Activity calls are given as the source filed them.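 How the source made its calls: active means fluorescence slope higher than the sample average by over 3 SD (cut at about -0.22 in these data, passing the limit was not always enough); inactive means the rest.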

Sequence of Voltage-gated potassium channel subunit beta-2 (Rattus norvegicus) (P62483 whole entry, looked up): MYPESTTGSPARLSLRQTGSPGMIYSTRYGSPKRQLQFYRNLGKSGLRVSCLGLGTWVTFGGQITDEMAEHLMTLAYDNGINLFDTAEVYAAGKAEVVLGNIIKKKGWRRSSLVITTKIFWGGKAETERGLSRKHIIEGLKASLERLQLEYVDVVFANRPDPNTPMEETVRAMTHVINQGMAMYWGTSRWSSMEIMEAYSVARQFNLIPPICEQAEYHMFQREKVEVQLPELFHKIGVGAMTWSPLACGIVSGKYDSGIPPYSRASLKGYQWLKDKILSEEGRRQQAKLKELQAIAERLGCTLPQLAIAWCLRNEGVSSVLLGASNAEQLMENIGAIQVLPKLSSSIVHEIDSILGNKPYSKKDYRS

This test has as its target Voltage-gated potassium channel subunit beta-2 (Rattus norvegicus) (UniProt P62483). Kind of test: KvBeta enzyme negative modulators, primary screen, biochemical, NADPH fluorescence (AID 622).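 Further: slope of raw intensity against log time taken from 70 to 1610 s.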 The conditions noted are these: recombinant KvBeta, 4-cyanobenzaldehyde reduction, at 10 µM, hits give high values.
`Cn1c(COc2ccccc2)nnc1SCC(=O)Nc1ccc(N2CCOCC2)c(Cl)c1`: the fluorescence slope was -0.477.
Take `O=C(CSc1nnc(Cc2ccccc2)n1C1CCCCC1)N1CCOCC1`: the fluorescence slope is -0.463.
For `C1=CC2CC1CC2CN1CCN(c2ccccc2)CC1` (centres undefined), the fluorescence slope is -0.479.
For the compound `COc1ccc(-c2nnc(SCC#N)o2)cc1`, the fluorescence slope was -0.511.
Under `CC(=O)Nc1ccc(N2CCN(Cc3ccccc3F)CC2)cc1` stands -0.579; under `O=C1C2C3C=CC(C3)C2C(=O)N1CNc1ccc(O)cc1` (centres undefined), -0.507; under `COc1cc2c(cc1OC)-c1cc(OCc3cccnc3)nc(=O)n1CC2`, -0.0427 (active).
`Cc1cc2ncn(C(=O)N3CCOCC3)c2cc1C`: the fluorescence slope was -0.572.
Turning to `COc1ccccc1N1CCN(C(=O)CCNS(=O)(=O)c2ccc3c(c2)CCC(=O)N3)CC1`, the fluorescence slope is -0.39.
Under `CCOC(=O)c1cc(C)n(CCCN2CCOCC2)c1C` stands -0.473; under `CCCc1cc(=O)n2[nH]c(-c3ccc(Br)cc3)cc2n1`, -0.473.
Consider `CCCC1C(C#N)=C(N)Oc2n[nH]c(C(C)(C)C)c21` (centres undefined), for which the fluorescence slope was -0.571.
For `CCOC(=O)CSc1nnc(-c2cccnc2)n1Cc1ccccc1`, the fluorescence slope was -0.576.
For the compound `CCOc1ccccc1C(=O)NCCC(=O)O`, the fluorescence slope was -0.505.
In the case of `CC(C(=O)Nc1ccccc1-c1ccccc1)N1CCN(C(=O)c2ccco2)CC1` (centres undefined), the fluorescence slope was -0.395.
Under `CC(C)(C)n1ncc2c(=O)n(CC(=O)NCc3ccco3)cnc21` stands -0.574.
`CCn1c(=O)cc(OCC(=O)Nc2cc(C)ccn2)c2ccccc21`: the fluorescence slope is -0.537.
As for `COc1ccc(CN2CC(C(=O)NCCCOC(C)C)CC2=O)cc1` (centres undefined), the fluorescence slope is -0.522.
`CCOC(=O)C1=C(CC)Nc2ccccc2N=C1NC(=O)Cn1cnc2ccccc2c1=O`: the fluorescence slope was -0.534.
For `Cc1ccc(-n2ncc3c(=O)n(CC(=O)NC4CCCCC4)cnc32)cc1C`, the fluorescence slope is -0.575.
`N#Cc1c(/N=C/c2ccco2)sc2c1CCC2`: the fluorescence slope was -0.507.
Under `O=C(C1CCN(S(=O)(=O)Cc2ccccc2)CC1)N1CCN(c2ncccn2)CC1` stands -0.431; under `COc1cccc(-c2nc(-c3ccc(NC(=O)Cc4ccccc4OC)cc3)no2)c1`, -0.561.
With `O=C(COc1ccc(Cl)cc1)Nc1nc(-c2cccs2)cs1`, the fluorescence slope is -0.567.
`COCCNC(=O)CN(C)S(=O)(=O)c1ccc2c(c1)OCCO2`: the fluorescence slope was -0.527.
Turning to `O=C(Cn1c(=O)n(Cc2ccc3c(c2)OCO3)c(=O)c2ccccc21)N1CCCc2ccccc21`, the fluorescence slope is -0.595.
With `NC(=O)CSc1nnc(-c2ccc(O)cc2)n1Cc1ccco1`, the fluorescence slope is -0.531.
Take `COC(=O)Cc1[nH]nc2c1C(C1C=CCCC1)C(C#N)=C(N)O2` (centres undefined): the fluorescence slope is -0.41.
As to `N#Cc1c(-c2ccccc2)nc(SCc2nc(N)nc(N3CCCCC3)n2)[nH]c1=O`, the fluorescence slope is -0.442.
Regarding `CCn1c(SCC(=O)NCc2ccco2)nc2c(c1=O)SC(C)C2` (centres undefined), the fluorescence slope is -0.4.
Under `CCn1c(C)nc2cc(C(=O)OC(C(F)(F)C(F)F)C(F)(F)C(F)F)ccc21` stands -0.557; under `O=C(CCN1CCN(CCO)CC1)Nc1ccc(OCc2ccccc2)cc1`, -0.584.
As to `COc1ccc2c(c1)CCc1c(C(=O)N3CC4(C)CC3CC(C)(C)C4)noc1-2` (centres undefined), the fluorescence slope was -0.586.
`Cc1cc(NC(=O)CCC(=O)N(CC2CCCO2)C(C(=O)NC2CCCC2)c2ccccc2C)no1` (centres undefined): the fluorescence slope is -0.453.
With `COc1ccc2c(c1)CCc1c(C(=O)NCc3cccnc3)noc1-2`, the fluorescence slope was -0.462.
As to `O=C(Nc1c(-c2ccccc2)nc2ccccn12)c1ccco1`, the fluorescence slope is -0.56.
Under `O=C(CCCC(=O)N(CC(=O)NC1CCCCC1)Cc1ccc2c(c1)OCO2)Nc1ccccn1` stands -0.479.
Under `CCOC(=O)N1CCN(C(=O)C2c3cc(OC)c(OC)cc3C(=O)N3CCc4ccccc4C23)CC1` (centres undefined) stands -0.397.
Turning to `COC(=O)Cc1csc(N)n1`, the fluorescence slope is -0.529.
